Inconclusive results are not listed. A number with no mark means an inactive call. The source made the active and inactive calls. Calls come from the whole dose curve; as a rule, active = well fitted curve in the direction sought with a large enough effect; inconclusive = small, poorly fitted or top-dose-only effect, or another doubt; inactive = no such curve, though single readings can be large; an effect the other way counts as inactive or inconclusive. Where a SMILES comes first, the peptide text is derived from it. [ ]: non-standard residue; d: D form. pGlu = O=C1CC[C@@H](C(=O)O)N1; Thz = O=C(O)[C@@H]1CSCN1
Tested on: Zika virus NS2B-NS3 protease
Assay: Primary screen GU AMC qHTS for Zika virus inhibitors (AID 1347154);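 note: 0% = no-inhibitor control and -100% = no-enzyme control; nearly all actives have a fitted effect of over 70% in size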
Conditions: Zika NS2B-NS3 unlinked protease, AMC fluorogenic substrate; series mostly up to 54.1 µM; activity change, negative = inhibition: at the top concentration
In short: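 Fluorogenic AMC-substrate cleavage by noncovalent NS2B-NS3 protease complex (25 nM, pH 8.0 Tris buffer with Tween 20) followed for 15 minutes at room temperature (~20% conversion). Percent inhibition from ex340/em450 signal change, fitted by 4-parameter Hill equation.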

Structure (SMILES) | activity change, negative = inhibition
COc1cc(CNC(=O)CCCC/C=C/C(C)C)ccc1O | 5.75% [at 104 µM]
CCCCCCOc1ccccc1C(N)=O | -3.05%
Nc1nc2ccc([N+](=O)[O-])cc2s1 | -9.46% [at 104 µM]
CN(C)[C@@H]1C(=O)C(C(=O)NCN2CCCC2)=C(O)[C@@]2(O)C(=O)C3=C(O)c4c(O)cccc4[C@@](C)(O)C3C[C@@H]12 (some centres undefined) | -14.3%
CC(=O)c1ccc(OCC(=O)N2CCCCC2)cc1 | -4.44%
C#C[C@]1(O)CC[C@H]2[C@@H]3CCc4cc(O)ccc4[C@H]3CC[C@@]21C | -8.29%

Tested on: Zika virus NS2B-NS3 protease (unlinked complex)
Assay: Primary screen GU Rhodamine qHTS for Zika virus inhibitors: Unlinked NS2B-NS3 protease assay (AID 1347159); note: nearly all actives have a fitted effect of over 60% in size; note: potency is the fitted concentration of half-maximal effect; for activity change, negative = inhibition: % is set by controls: 0 for no effect and ±100 for the full control effect
Conditions: Recombinant ZIKV NS2B-NS3 protease, Rhodamine110 substrate fluorescence; series mostly up to 107 µM; activity change, negative = inhibition: at the top concentration
In short: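 In dose–response format, inhibition of unlinked protease (25 nM) was measured with 1.5 microM bis-peptide Rhodamine110 substrate. Aprotinin served as the intraplate control.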

Structure (SMILES) | activity change, negative = inhibition | Potency
O=C(O)Cc1cccc(-c2cc(CCCCCCc3ccc(O[C@H]4O[C@H](CO)[C@@H](O)[C@H](O)[C@@H]4O)c(-c4cccc(CC(=O)O)c4)c3)ccc2O[C@H]2O[C@H](CO)[C@@H](O)[C@H](O)[C@@H]2O)c1 | 17.6% [at 1.28 µM] | –
Cc1ccc2c(n1)Oc1ccc(C(C)C(=O)OCC(=O)N(C)C)cc1C2 (centres undefined) | 0% | –
Cc1onc(-c2c(F)cccc2Cl)c1C(=O)N[C@@H]1C(=O)N2[C@@H]1SC(C)(C)[C@@H]2C(=O)O | 0% | –
CN1[C@@H]2CC[C@H]1CC(OC(c1ccccc1)c1ccccc1)C2 (some centres undefined) | 21% | –
C/C(=N\O)c1ccc(OCC(=O)N2CCCCC2)cc1 | 22.6% | –
CC(C(=O)O)c1ccc2c(c1)[nH]c1ccc(Cl)cc12 (centres undefined) | – | 35.5 µM (active)
COc1ccc(/C=C/C(=O)Nc2ccccc2C(=O)O)cc1OC | 0% | –
CC1(C)[C@@H](O)CC[C@]2(C)[C@H]3C(=O)C=C4[C@@H]5C[C@@](C)(C(=O)O)CC[C@]5(C)CC[C@@]4(C)[C@]3(C)CC[C@@H]12 | – | 17.8 µM (active)
CC1(C)S[C@@H]2[C@H](NC(=O)[C@H](N)c3ccc(O)cc3)C(=O)N2[C@H]1C(=O)O | 0% | –
O=C1CC[C@@H](C(=O)N2CSC[C@H]2C(=O)O)N1 ([pGlu]-[Thz]-OH) | 30% | –
CC(=O)O[C@H]1C[C@@]2(C)[C@@H](C[C@@H](O)[C@H]3[C@@]4(C)CC[C@@H](O)[C@@H](C)[C@@H]4CC[C@@]32C)/C1=C(\CCC=C(C)C)C(=O)O | 13.8% | –
CC(=O)SCC(CC(=O)c1ccc(C)cc1)C(=O)O (centres undefined) | 0% | –
C[C@H](O)[C@H](O)[C@H]1CNc2nc(N)[nH]c(=O)c2N1 | 0% | –
O=C(O)CC1CC(c2ccccc2)=NO1 (centres undefined) | 0% [at 32.5 µM] | –
CN1[C@@H]2CC[C@H]1CC(OC(=O)C(CO)c1ccccc1)C2 (some centres undefined) | 36.4% | –
COc1cc(CNC(=O)CCCC/C=C/C(C)C)ccc1O | -21.4% | –
COC(=O)[C@H]1[C@H]2C[C@@H]3c4[nH]c5cc(OC)ccc5c4CCN3C[C@H]2C[C@@H](OC(=O)/C=C/c2cc(OC)c(OC)c(OC)c2)[C@@H]1OC | 55.3% [at 32.5 µM] | –
CC(=O)c1ccc(OCC(=O)N2CCCCC2)cc1 | 0% | –
COc1cc(/C=C/C(=O)N2CCN(CC(=O)N3CCCC3)CC2)cc(OC)c1OC | 27.7% | –
CC1(C)S[C@@H]2[C@H](NC(=O)[C@H](NC(=O)N3CCN(S(C)(=O)=O)C3=O)c3ccccc3)C(=O)N2[C@H]1C(=O)O | 23.1% | –
CCNC(=O)[C@H]1O[C@@H](n2cnc3c(N)nc(NCCc4ccc(CCC(=O)O)cc4)nc32)[C@H](O)[C@@H]1O | 57.4% | –

Tested on: Zika virus NS2B-NS3 protease (linked construct)
Assay: Primary screen NINDS Rhodamine qHTS for Zika virus inhibitors (AID 1347160); note: nearly all actives have a fitted effect of over 55% in size; note: potency is the fitted concentration of half-maximal effect; for activity change, negative = inhibition: % is set by controls: 0 for no effect and ±100 for the full control effect
Conditions: purified NS2B-NS3 protease, Rhodamine110 substrate fluorescence; series mostly up to 57.1 µM; activity change, negative = inhibition: at the top concentration; outcome: at the top concentration
In short: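 Each compound, titrated, sat 15 min with 25 nM linked protease before 1.5 microM Rhodamine110 substrate went in. Fluorescence gain over the next 15 min, in pH 8.0 Tris with Tween 20, gave Hill-fitted curves.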

Structure (SMILES) | activity change, negative = inhibition | outcome | Potency
O=C(O)Cc1cccc(-c2cc(CCCCCCc3ccc(O[C@H]4O[C@H](CO)[C@@H](O)[C@H](O)[C@@H]4O)c(-c4cccc(CC(=O)O)c4)c3)ccc2O[C@H]2O[C@H](CO)[C@@H](O)[C@H](O)[C@@H]2O)c1 | 11.1% [at 0.684 µM] | – | –
Cc1ccc2c(n1)Oc1ccc(C(C)C(=O)OCC(=O)N(C)C)cc1C2 (centres undefined) | 8.79% | – | –
Cc1onc(-c2c(F)cccc2Cl)c1C(=O)N[C@@H]1C(=O)N2[C@@H]1SC(C)(C)[C@@H]2C(=O)O | -14.2% | – | –
CN1[C@@H]2CC[C@H]1CC(OC(c1ccccc1)c1ccccc1)C2 (some centres undefined) | – | inactive | –
C/C(=N\O)c1ccc(OCC(=O)N2CCCCC2)cc1 | -10.9% | – | –
O=C(O)[C@H](CC(=O)N1C[C@H]2CCCC[C@H]2C1)Cc1ccccc1 | 77.4% | – | –
COc1ccc(/C=C/C(=O)Nc2ccccc2C(=O)O)cc1OC | -4.21% | – | –
O=C(O)c1cc(O)c(O)c(O)c1 | – | – | 49.3 µM (active)
CC1(C)[C@@H](O)CC[C@]2(C)[C@H]3C(=O)C=C4[C@@H]5C[C@@](C)(C(=O)O)CC[C@]5(C)CC[C@@]4(C)[C@]3(C)CC[C@@H]12 | – | – | 14.1 µM (active)
CC1(C)S[C@@H]2[C@H](NC(=O)[C@H](N)c3ccc(O)cc3)C(=O)N2[C@H]1C(=O)O | – | inactive | –
O=C1CC[C@@H](C(=O)N2CSC[C@H]2C(=O)O)N1 ([pGlu]-[Thz]-OH) | 6.77% | – | –
CC(=O)O[C@H]1C[C@@]2(C)[C@@H](C[C@@H](O)[C@H]3[C@@]4(C)CC[C@@H](O)[C@@H](C)[C@@H]4CC[C@@]32C)/C1=C(\CCC=C(C)C)C(=O)O | -16.3% | – | –
CC1(C)[C@@H](O[C@H]2O[C@H](C(=O)O)[C@@H](O)[C@H](O)[C@H]2O[C@@H]2O[C@H](C(=O)O)[C@@H](O)[C@H](O)[C@H]2O)CC[C@]2(C)[C@H]3C(=O)C=C4[C@@H]5C[C@@](C)(C(=O)O)CC[C@]5(C)CC[C@@]4(C)[C@]3(C)CC[C@@H]12 | -14.8% [at 33.1 µM] | – | –
CC(=O)SCC(CC(=O)c1ccc(C)cc1)C(=O)O (centres undefined) | -0.0483% | – | –
C[C@H](O)[C@H](O)[C@H]1CNc2nc(N)[nH]c(=O)c2N1 | 46.8% | – | –
CN1[C@@H]2CC[C@H]1CC(OC(=O)C(CO)c1ccccc1)C2 (some centres undefined) | -1.05% | – | –
COc1cc(CNC(=O)CCCC/C=C/C(C)C)ccc1O | 3.98% | – | –
COC(=O)[C@H]1[C@H]2C[C@@H]3c4[nH]c5cc(OC)ccc5c4CCN3C[C@H]2C[C@@H](OC(=O)/C=C/c2cc(OC)c(OC)c(OC)c2)[C@@H]1OC | – | inactive [at 15.1 µM] | –
CC(=O)c1ccc(OCC(=O)N2CCCCC2)cc1 | 7.38% | – | –
COc1cc(/C=C/C(=O)N2CCN(CC(=O)N3CCCC3)CC2)cc(OC)c1OC | -3.53% | – | –
CC1(C)S[C@@H]2[C@H](NC(=O)[C@H](NC(=O)N3CCN(S(C)(=O)=O)C3=O)c3ccccc3)C(=O)N2[C@H]1C(=O)O | 4.37% | – | –
CCNC(=O)[C@H]1O[C@@H](n2cnc3c(N)nc(NCCc4ccc(CCC(=O)O)cc4)nc32)[C@H](O)[C@@H]1O | 20.8% | – | –

Source: PubChem BioAssay (NCATS)
